± gives the standard deviation.
tested on: MILI (PIWIL2) piRISC loaded with L1MC piRNA (26 nt); experiment: pre-steady-state target cleavage rate (min^-1); guide: L1MC piRNA 5'p-UAACUAAAUACUAUGCAAGCUGUAGG; MIWI and MILI are mouse PIWI proteins and EfPiwi is from a freshwater sponge; tags in brackets are library labels; higher = faster piRNA-guided slicing of the target; settings: auxiliary factor: 500 nM mouse GTSF1
How it was run: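 For Cleave-'n-Seq, a transcribed, DNA-blocked target RNA library […] met 1 nM active affinity-purified piRISC with one synthetic guide at 33 °C for 0–8 or 0–960 min in HEPES–potassium acetate buffer, with or without 500 nM GTSF1 partner protein. Uncleaved targets were sequenced and normalised to depth and weakly complementary targets, with three trials pooled and k3 capped at 0.0001 min^-1. A burst-and-steady-state fit supplied the pre-steady-state cleavage rate.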
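Note: 1 nM active piRISC with 0.1 nM target library at 33 °C single turnover.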

Sequence	pre-steady-state target cleavage rate
UCCUCGUACAGCUUGCAUAGUAUAUAGUUA	0.251 ± 0.02
UCCUGCUGACAGCUUGCAUAGUAUUUAGUUA	0.327 ± 0.025
UCCUGCUACAGCUGCAUAGUAUUUAGUUA	0.271 ± 0.02
UCCUCCUACAGCUUGCUUAGUAUUUUGUUA	0.133 ± 0.016
UCCUGGAUCAGGUUGCAAAGUAUUUAGUUA	0.121 ± 0.011
UCCUGGAUGAGACUUGCAUAGUAUUUAGUUA	0.186 ± 0.021
UCCUGGCACAGCUUGCAUAGUAUUUAGUUA	0.289 ± 0.053
UCCUCCUACAGGUUGCAUAGUAUUUUGUUA	0.137 ± 0.021
UCCUGGUACAGCGUUGCAUAGUAUUUAGUUA	0.196 ± 0.027
UCCUGGAUCACCUUGCAUAGUAUUUAGUUA	0.234 ± 0.023
UCCUCCUACAGCUUGCAUAGUAUAAUGUUA	0.158 ± 0.026
UCCUGCUACAGCUUGCAUAGUAUUAAGUUA	0.245 ± 0.028
UCCUCCUAUCAGCUUGCAUAGUAUUUAGUUA	0.322 ± 0.015
UCCUGCUACACCUAGCAUAGUAUUUAGUUA	0.254 ± 0.021
UCCUCACUACAGCUUGCAUAGUAUUUAGUUA	0.259 ± 0.022
UCCUGGUACAGCUACCAUAGUAUUUAGUUA	0.305 ± 0.044
UCCUGGUACACCUAGCAUAGUAUUUAGUUA	0.201 ± 0.044
UCCUGGAUGUCCUUGCAUAGUAUUUAGUAA	0.117 ± 0.019
UCCUGGAUCAAGCUUGCAUAGUAUUUAGUUA	0.237 ± 0.018
UCCUGGAACAGCUUGCAUAGUAUUUAGUGUA	0.231 ± 0.018

Sequence	pre-steady-state target cleavage rate
UCCUCAUACAGCUUGCAUAGUAUUUAGUUA	0.319 ± 0.015
UCCUGGAUCAGCUUGCAAACUAUUUAGUUA	0.0267 ± 0.0067
UCCUGCAACAGCAUGCAUAGUAUUUAGUUA	0.329 ± 0.023
UCCUGGAACAGCUUACAUAGUAUUUAGUUA	0.223 ± 0.018
UCCUGCUAUCAGCUUGCAUAGUAUUUAGUUA	0.268 ± 0.022
UCCUGGAUCAGCUUGCAAAGUAUUUAGAUA	0.126 ± 0.018
UCCUGGAUGAGCUUGCAUAGUAUUUAGUUU [g2:g21:cont:t1U]	0.226 ± 0.011
UCCUCCUACAUGCUUGCAUAGUAUUUAGUUA	0.149 ± 0.018
UCCUCCUACACCUUGGAUAGUAUUUAGUUA	0.182 ± 0.026
UCCUCCUACAGCUUGCAUAGUAAUUUAGUUA	0.199 ± 0.019
UCCUGCUACAGGUUGCAUAGUAAUUAGUUA	0.216 ± 0.032
UCCUGGUACAGCAUGCAUAGUAUUUAGUUA	0.268 ± 0.02
UCCUCCUACAGCAUGCAUAGUAAUUAGUUA	0.251 ± 0.024
UCCUGGUACAGCUUGCAAAGUAUUUAGUUA	0.11 ± 0.013
UCCUGGAACAGCUUGCAUAGUAUUUAGUUG [g2:g23:cont:t1G]	0.252 ± 0.024
UCCUGGAUCAGCUAGCAUAGUAAUUAGUUA	0.152 ± 0.015
UCCUGGUACAGCCUGCAUAGUAUUUAGUUA	0.186 ± 0.024
UCCUGGAACAGCUUGCAUGUAUUUAGUUA	0.083 ± 0.014
UCCUGGAUGAGCUUGCAUAGUAAUUAGUUA	0.184 ± 0.018
UCCUGGAAGAGCUUGCAUAGUAAUUAGUUA	0.177 ± 0.015
